By AC50 is commonly meant the concentration at which the activity in the assay is half-maximal.

Among the data in PubChem BioAssay (EPA / NIEHS) are outcome and AC50 values, retold here.

Each structure is given as a SMILES string. “And” between values parts separate entries of the source, which are not always exact repeats. Equal values may be shown once. The source made the active and inactive calls. How the source made its calls: active means hit-call score of the fitted dose curve at least 0.9, where 1 is the maximum; inactive means score below 0.9.

Read-out in the assay: Protein phosphatase 2A (PPP2R4), PTPA (gene 5524)
Kind of assay: LTEA_HepaRG_PPP2R4: Life Technologies and Expression Analysis (LTEA) Assay for Protein phosphatase 2A (PPP2R4) using HepaRG (AID 2283522). As to conditions: mRNA level, 48 h; actives raise or lower the signal. As for the experimental part:
LTEA_HepaRG is a cell based, multiplexed-readout assay that uses HepaRG, a human liver cell line, with measurements taken at 48 hours after chemical dosing on a 96-well plate.LTEA_HepaRG_PPP2R4 is one of 102 assay component(s) measured in the LTEA HepaRG cell culture assay. It is a marker of Cell proliferation, survival, death.Data from the assay component LTEA_HepaRG_PPP2R4 was analyzed into 1 endpoint. This assay endpoint, LTEA_HepaRG_PPP2R4, was analyzed with bidirectional fitting relative to DMSO as the negative control and baseline of activity. Using a type of inducible reporter, measures of mRNA induction for gain or loss-of-signal activity can be used to understand regulation of transcription factor activity. To generalize the intended target to other relatable targets, this assay endpoint is annotated to the phosphatase intended target family, where the subfamily is serine/threonine phosphatase.
A total of 1060 chemcials from the ToxCast library were tested in eight-point concentration-response experiments. Cell culture and cytotoxicity assays were conducted at Thermo Fisher Scientific's Custom Services facility (Madison, WI). A single lot of human HepaRG cells (Thermo Fisher Scientific, Frederick, MD) was used for the cell culture experiments. 96-well format collagen type I coated plates of human HepaRG cells were prepared using established methods. Briefly, cryopreserved HepaRG cells were thawed, plated at a density of approximately 100,000 cells/well in HepaRG Thaw, Plate, and General Purpose media (HPRG770, Thermo Fisher Scientific), and incubated for 48 hours. 0.5% DMSO was selected as vehicle control to balance the requisite need of DMSO in HepaRG cultures to maintain differentiation (for example, baseline metabolism, proportions of hepatocytes vs. cholangiocytes), while enabling further hepatic receptor pathway activation (for example, PXR and CAR) in response to chemical exposure. 48 hours after plating, the culture medium was replaced with HepaRG Serum-Free Incudtion Media. Cells were exposed to each test chemical in duplicate and maintained in CO2 incubators for another 48 hours. Chemical plates were thawed to room temperature and 200x concentrations of treatment groups were prepared. 8-point conentration-reponse curves were made with the highest exposure at 100 uM, followed by half-log dilutions, all in 0.5% DMSO. Each test plate contained variouse controls, induction positive controls (1mM phenobarbital), cytotoxicity positive controls ([…] aflatoxin B1), vehicle controls (0.5% DMSO), and total lysis controls (0.5% DMSO). Cell morphology images were taken using an Essen IncuCyte FLR automated microscope, with six 96-well plates imaged in about 24 minutes. Images were captured and exported and JPEG files. Spent culture media was transfered to black-well plates for the LDH assay, and remaining media was sorted at -80 C for later use. Cells were treated with RLT buffer and frozen until shipped for gene expression analysis. Total RNA was isolated from the cell suspension in 75 uL of Buffer RLT (Qiagen, Germantown, MD 20874) by Quintiles/Expression Analysis (Durham, NC) using a custom isolation procedure. Total RNA from each plate well was transferred to a preamplification plate. Fluidigm's 96.96 Dynamic ArrayTM (Fluidigm, Amsterdam, the Netherlands) technology was used for gene expression analyses by quantitative reverse transcription polymerase chain reaction (qRT-PCR, performed by Quintiles/Expression Analysis, Durham, NC)89. Standard TaqManTM Assays (Applied Biosystems/ThermoFisher Scientific, Foster City, CA) were used to assess the expression of 93 genes selected based on their selectivity and sensitivity to important hepatic receptors known to be modulated by environmental chemicals; importance in human hepatocyte functionality; and hepatotoxicity. […]
On to `CCC(C)OC(=O)N1CCCCC1CCO` (stereo not given), for which the compound was classed as inactive.

Take `CCCOC(=O)c1ccc(C(=O)OCCC)nc1`: the compound was called inactive. On the same count and under the same terms, as for `CCOC(=O)c1ccc(O)cc1`, the entry is “inactive”; as for `COc1c(Cl)ccc(Cl)c1C(=O)O`, “inactive”. Same read-out and setting: as for `CCOC(=O)C(C)Oc1ccc(Oc2nc3ccc(Cl)cc3o2)cc1` (stereo not given), the entry is “inactive”; as for `CC(C)CCCCCCc1ccc(O)cc1`, “inactive”. On to `CCCCC(CC)CN1C(=O)C2C3C=CC(C3)C2C1=O` (stereo not given), for which the AC50 is 50 µM (active).

Take `c1ccc(Nc2ccccc2)cc1`: the compound was called inactive. As for `S=C([S-])NCCNC(=S)[S-].[Mn+2]`, the AC50 was 5.29 µM (active). On to `CCOC(=O)NCCOc1ccc(Oc2ccccc2)cc1`, for which the call was inactive. On to `CCCN(CCC)c1c([N+](=O)[O-])cc(C(F)(F)F)c(N)c1[N+](=O)[O-]`, for which the call was inactive. Same read-out and setting: as for `CCN(Cc1c(F)cccc1Cl)c1c([N+](=O)[O-])cc(C(F)(F)F)cc1[N+](=O)[O-]`, the entry is “inactive”. Turning to `CC(=O)[C@H]1CC[C@H]2[C@@H]3CCC4=CC(=O)CC[C@]4(C)[C@H]3CC[C@]12C`, the AC50 is 87.5 µM (active). Regarding `CCOC(=O)COc1cc(-n2ncc(C(F)(F)F)c(C)c2=O)c(F)cc1Cl`, the call was inactive. `Oc1ccc(C(c2ccc(O)cc2)C(Cl)(Cl)Cl)cc1`: the AC50 is 82.3 µM (active). Regarding `CC(C)(c1ccc(O)cc1)c1ccc(O)cc1`, the outcome was inactive. As to `O=C(O)C1(C(=O)Nc2ccc(Cl)cc2Cl)CC1`, the AC50 is 61.9 µM (active). For `N#CSCSc1nc2ccccc2s1`, the compound was classed as inactive.

As to `COC(=O)CSc1cc(N=c2sc(=O)n3n2CCCC3)c(F)cc1Cl`, the compound was called inactive. In the case of `O=C(Nc1ccc([N+](=O)[O-])cc1Cl)c1cc(Cl)ccc1O`, the AC50 was 3.47 µM (active). Turning to `c1ccc2[nH]c(-c3cscn3)nc2c1`, the compound was classed as inactive. The same measure, in the same setting: as for `CCOC(=O)C(C)Oc1ccc(Oc2cnc3cc(Cl)ccc3n2)cc1` (stereo not given), the entry is “inactive”; as for `CCNc1nc(N)nc(Cl)n1`, “inactive”; as for `N[C@@H](Cc1cc(I)c(Oc2ccc(O)c(I)c2)c(I)c1)C(=O)O`, “inactive”. The same measure, in the same setting: the value for `CCCCCCC(C)OC(=O)COc1nc(F)c(Cl)c(N)c1Cl` (stereo not given) was “inactive”. With `CCCCC(CC)COC(=O)c1ccccc1C(=O)O` (stereo not given), the call was inactive.

As to `Cc1nn(C)c(Oc2ccccc2)c1C=NOCc1ccc(C(=O)OC(C)(C)C)cc1`, the AC50 was 5.33 µM (active). As to `C[C@]12C[C@H](O)[C@H]3[C@@H](CCC4=CC(=O)CC[C@@]43C)[C@@H]1CC[C@@H]2C(=O)CO`, the compound was called inactive. As for `COCCO`, the result was inactive. In the case of `CCN(CC)C(=O)c1cccc(C)c1`, the outcome was inactive.

On to `CCCCCOC(=O)COc1cc(N2C(=O)C3=C(CCCC3)C2=O)c(F)cc1Cl`, for which the call was inactive. Consider `C#C[C@]1(O)CC[C@H]2[C@@H]3CCC4=CC(=O)CC[C@@H]4[C@H]3CC[C@@]21CC`, for which the compound was called inactive. On the same count and under the same terms, the value for `COC(=O)c1ccccc1C(=O)O` was “inactive”. Consider `C[C@]12CC[C@@H]3c4ccc(O)cc4C[C@@H](CCCCCCCCCS(=O)CCCC(F)(F)C(F)(F)F)[C@H]3[C@@H]1CC[C@@H]2O` (stereo not given in full), for which the AC50 was 0.0315 µM (active). For `COC(=O)c1ccc(I)cc1S(=O)(=O)NC(=O)Nc1nc(C)nc(OC)n1`, the call was inactive. For the compound `CN(C)C(=O)Nc1ccc(Cl)c(Cl)c1`, the result was inactive.

On to `C#CCOC(=O)[C@@H](C)Oc1ccc(Oc2ncc(Cl)cc2F)cc1`, for which the result was inactive.

On to `S=C(S)NCCNC(=S)S.[Mn+2].[S-]C([S-])=NCCN=C([S-])[S-].[Zn+2]`, for which the AC50 was 960 nM (active) and 2.26 µM (active). Consider `O=C(O)c1ccccc1`, for which the outcome was inactive. For the compound `C=CCOC(Cn1ccnc1)c1ccc(Cl)cc1Cl` (stereo not given), the AC50 was 87.5 µM (active).
